# Data from PubChem BioAssay (NCI).
# Compounds without any hit were thinned out: in the full panel of roughly 83,000, 20% have a hit.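 Values shown are percent growth following 48 h exposure of cells in 96-well plates to a single concentration of compound; below 10 was considered active.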 Unmarked numbers belong to inactive results. The source made the active and inactive calls.
# Tested on: HL-60(TB) leukemia
# Experiment: NCI-60 one-dose screen, 48 h (100 = growth as untreated, 0 = no growth, -100 = all killed)
# Conditions: 10 µM unless noted
row,SMILES,growth
1,O=C(c1ccc(Cl)cc1)C(c1c[nH]c2ccccc12)c1c[nH]c2ccccc12,-26.2% (active)
2,COc1ccc2cc([C@H](C)C(=O)N/N=C/c3ccc(Br)cc3)ccc2c1,91.3%
3,COc1c(B(O)O)cc(F)cc1-c1nc2ccc3[nH]ncc3c2c2c1COCC2,22.5%
4,Cc1noc2c(Cc3ccccc3)nn(CC(=O)N/N=C/c3ccc(F)cc3)c(=O)c12,93.2%
5,COc1ccc(-c2nc(-c3ccccc3)c(-c3ccccc3)n2-c2ccc(S(=O)(=O)Nc3ncccn3)cc2)cc1OC,89%
6,N#Cc1c(-c2ccc(Cl)cc2)cc(-c2ccccc2)nc1OCc1ccccc1,77.3%
7,Nc1cc(-c2c[nH]c3ccc(F)cc23)nc2cc(-c3c[nH]c4ccccc34)nn12,-0.0986% (active)
8,CC(C)CN1C(=O)/C(=C\C(=O)c2cc3ccccc3oc2=O)c2ccccc21,96.1%
9,CCCCOc1ccc(NC(=O)c2sc3nc(C)ccc3c2N)cc1,46.8%
10,COc1ccc2c3nc4cc(C)c(C)cc4nc3n(CCN(C)C)c2c1,-45.3% (active)
11,CN(C)c1nc(NCCNS(=O)(=O)c2ccc(C3=Nc4c(N)nc(N)nc4NC(c4ccc(F)cc4)C3)cc2)nc(Nc2ccc(F)cc2)n1 (configuration not stated),-25.1% (active)
12,O=C(c1ccc(Cl)cc1)C1[C@H](c2ccc(Br)cc2)[C@@H](c2ccccc2)NC12C(=O)Nc1ccc(Cl)cc12 (some centres not stated),-45.2% (active)
13,COc1ccc(S(=O)(=O)Nc2ccc(-c3ccc4c(c3)NC(=O)/C4=C\c3ccc[nH]3)cc2)cc1OC,76.8%
14,Nc1nn2c(-c3cc4cc(Br)ccc4oc3=O)ccnc2c1N=Nc1ccccc1,92.7%
15,Nc1nc2c(F)c(F)c(F)c(F)c2s1,110%
16,COc1ccc(-c2nc3ccc(C(=O)NN4C(=O)c5ccc([N+](=O)[O-])cc5C4=O)cc3[nH]2)cc1,104%
17,COc1c2c(c(Br)c3c1C(CCc1ccccc1)N(C)CC3)OCO2 (configuration not stated),14.1%
18,Cc1ccc(S(=O)(=O)N(CCn2ccnc2[N+](=O)[O-])CCn2ccnc2[N+](=O)[O-])cc1,94.6%
19,CC1=C(C(=O)Nc2ccccc2)C(c2cccc(Cl)c2Cl)n2c(nc3ccccc32)N1 (configuration not stated),9.78% (active)
20,CN1CCN(Cc2ccc(NC(=O)c3cncc(C#Cc4cnc5ccc(N[C@H]6CCOC6)nn45)c3)cc2C(F)(F)F)CC1,-54.4% (active)
21,COc1ccc([C@H]2C(C(=O)c3ccc(Cl)cc3)C3(N[C@@H]2c2ccccc2)C(=O)Nc2ccc(Cl)cc23)cc1 (some centres not stated),11.5%
22,Cc1ccc2c(N)c(C(=O)Nc3ccc(-c4ccccc4)cc3)sc2n1,38.7%
23,Cc1ccc2nc(-c3ccc(-c4nnc(SCC(=O)Nc5ccc(Br)cc5)o4)cc3)[nH]c2c1,55.6%
24,CCOc1ccc(-c2cc(-c3cc(C(C)C)c(O)cc3C)nn2-c2ccc(S(N)(=O)=O)cc2)cc1,9.77% (active)
25,COc1ccc(-c2ccnc(SCc3cc4cc(OC)ccc4[nH]c3=O)n2)cc1,-8.43% (active)
26,COc1ccc(N=Nc2c(N)nn3c(-c4cc5ccccc5oc4=O)ccnc23)cc1,73.9%
27,COc1cc(/C=C/C(=O)c2cnn(-c3cc(=O)[nH]c4ccccc34)c2C)cc(OC)c1OC,0.36% (active)
